Test in all cases: NCI-60 one-dose screen, 48 h (100 = growth as untreated, 0 = no growth, -100 = all killed)
The subject of one test is HT29 colon. To be noted: 10 µM unless noted.
A further test concerns SNB-75 CNS. The settings on record: 10 µM unless noted.
Another test has as its system SNB-19 CNS. The settings on record: 10 µM unless noted.
The test system of the next test is U251 CNS. To be noted: 10 µM unless noted.
The test system of a further test is PC-3 prostate. To be noted: 10 µM unless noted.
Another test has as its system SK-MEL-5 melanoma. To be noted: 10 µM unless noted.
The test system of another test is UACC-62 melanoma. The settings on record: 10 µM unless noted.
The subject of the next test is LOX IMVI melanoma. To be noted: 10 µM unless noted.
In a further test the test system is SK-MEL-28 melanoma. The settings on record: 10 µM.
The subject of another test is SK-MEL-2 melanoma. The settings on record: 10 µM unless noted.
The next test concerns SN12C renal. The settings on record: 10 µM unless noted.
A further test concerns UO-31 renal. To be noted: 10 µM unless noted.
The test system of another test is TK-10 renal. To be noted: 10 µM unless noted.
In the next test the test system is ACHN renal. The settings on record: 10 µM unless noted.
Another test relates to CAKI-1 renal. The settings on record: 10 µM unless noted.
The next test has as its system A498 renal. The settings on record: 10 µM unless noted.
The test system of the next test is CCRF-CEM leukemia. The settings on record: 10 µM unless noted.
The next test concerns MOLT-4 leukemia. The settings on record: 10 µM unless noted.
Another test deals with SR leukemia. The settings on record: 10 µM unless noted.

SMILES strings stand for the structures. The panel holds about 83,000 compounds, 20% with a hit somewhere; the sample as a whole holds those more often.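 Each cell line was grown in a 96-well plate and treated with one concentration of compound for 48 hours. Values below 10 were considered active.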 Unmarked numbers belong to inactive results. The source made the active and inactive calls.

As to `COc1ccc(C2c3ccc4ccccc4c3Oc3ncn(CCCn4ccnc4)c(=N)c32)cc1OC` (configuration not stated), the growth was 20.7% in the test on HT29 colon; 84.4% with SNB-75 CNS; 79.2% in the test on SNB-19 CNS; 61% in the test on U251 CNS; 52.6% in the test with PC-3 prostate; 63.7% in the test with SK-MEL-5 melanoma. The growth was 69.1% in the test on UACC-62 melanoma; 35.9% in the test with LOX IMVI melanoma; 68.2% with SK-MEL-28 melanoma; 81.4% with SK-MEL-2 melanoma; 61% with SN12C renal; 38% in the test with UO-31 renal. For the same compound, the growth was 52.6% in the test with TK-10 renal; 67.4% in the test with ACHN renal; 60.7% with CAKI-1 renal; 40.3% in the test on A498 renal; 42.1% with CCRF-CEM leukemia; 61.9% in the test with MOLT-4 leukemia. In the test on SR leukemia, the growth is 26.9%.
In the case of `COc1cc(C(=O)NN=C2c3ccccc3-c3ccccc32)cc(OC)c1OC`, the growth in the test with HT29 colon was 5.22% (active); with SNB-75 CNS, 14.2%; with SNB-19 CNS, 42.4%; with U251 CNS, 20.9%; in the test on PC-3 prostate it was 31%; in the test on SK-MEL-5 melanoma, 7.14% (active). In addition, the growth with UACC-62 melanoma was 44.2%; in the test with LOX IMVI melanoma, 28.7%; in the test on SK-MEL-28 melanoma, 46.6%; with SK-MEL-2 melanoma it was 6.51% (active); in the test on SN12C renal it was 41.6%; with UO-31 renal it was 46.5%. The growth in the test with TK-10 renal is 55.5%; with ACHN renal, 46.4%; in the test with CAKI-1 renal it was 24.6%; with A498 renal, 6.68% (active); in the test with CCRF-CEM leukemia it was 25.5%; with MOLT-4 leukemia, 39.3%. Moreover, the growth in the test on SR leukemia is 13.9%.
Regarding `Nc1ncnc(N)c1NC(=O)c1ccc(OCc2ccccc2)cc1`, the growth is 96.3% with HT29 colon; 110% in the test on SNB-75 CNS; 103% with SNB-19 CNS; 102% in the test on U251 CNS; 106% in the test with PC-3 prostate; 102% in the test with SK-MEL-5 melanoma. The growth was 99% in the test with UACC-62 melanoma; 110% in the test with LOX IMVI melanoma; 117% in the test on SK-MEL-28 melanoma; 93.1% in the test on SK-MEL-2 melanoma; 98.9% with SN12C renal; 88.1% with UO-31 renal. Also, the growth was 99.3% in the test on TK-10 renal; 99.9% in the test with ACHN renal; 99.3% with CAKI-1 renal; 98% with A498 renal; 98.5% in the test with CCRF-CEM leukemia; 96.8% with MOLT-4 leukemia. Moreover, in the test on SR leukemia, the growth is 94%.
With `CCOC(=O)c1cc2c(n1Cc1ccccc1)-c1oncc1CCC2`, the growth is 37.7% in the test on HT29 colon; 75.6% in the test on SNB-75 CNS; 88.1% in the test on SNB-19 CNS; 85.8% in the test with U251 CNS; 80.6% in the test with PC-3 prostate; 66.6% in the test on SK-MEL-5 melanoma. Moreover, the growth in the test on UACC-62 melanoma was 51.8%; with LOX IMVI melanoma, 79.4%; in the test on SK-MEL-28 melanoma, 67%; in the test with SK-MEL-2 melanoma, 83.5%; in the test on SN12C renal, 82.2%; in the test with UO-31 renal, 62.5%. Besides, the growth with TK-10 renal was 114%; in the test with ACHN renal, 83.8%; with CAKI-1 renal, 74%; with A498 renal, 74.7%; in the test on CCRF-CEM leukemia it was 66.4%; with MOLT-4 leukemia, 72%. In the test with SR leukemia, the growth was 14.1%.
For `COc1ccc(-c2cn3c(C(=O)Nc4ccccc4Cl)c(-c4ccccc4)c4c3n2CCCC4)cc1`, the growth in the test on HT29 colon is 26%; in the test with SNB-75 CNS, 108%; with SNB-19 CNS, 96.6%; with U251 CNS it was 77.4%; with PC-3 prostate it was 72.8%; with SK-MEL-5 melanoma, 84%. For the same compound, the growth with UACC-62 melanoma is 93.2%; in the test on LOX IMVI melanoma, 66.1%; with SK-MEL-28 melanoma, 91.6%; with SK-MEL-2 melanoma it was 104%; in the test with SN12C renal, 82.7%; in the test with UO-31 renal, 62.8%. Moreover, the growth was 72.2% in the test with TK-10 renal; 80.9% with ACHN renal; 81.6% in the test on CAKI-1 renal; 74.9% in the test on A498 renal; 66% in the test on CCRF-CEM leukemia; 69.8% in the test with MOLT-4 leukemia. Further, in the test on SR leukemia, the growth is 62.8%.
`CCOc1ccc(Nc2ccnc3cc(Cl)ccc23)cc1`: the growth was 1.61% (active) in the test with HT29 colon; 1.25% (active) in the test with SNB-75 CNS; 16% with SNB-19 CNS; 4.87% (active) in the test with U251 CNS; 4.74% (active) with PC-3 prostate; -12.5% (active) with SK-MEL-5 melanoma. The growth in the test with UACC-62 melanoma was 21.9%; in the test with LOX IMVI melanoma, -22.3% (active); with SK-MEL-28 melanoma, 31.1%; with SK-MEL-2 melanoma, -40.5% (active); in the test on SN12C renal, 7.43% (active); with UO-31 renal, -12.8% (active). For the same compound, the growth with TK-10 renal is 7.11% (active); in the test on ACHN renal it was 10.9%; with CAKI-1 renal, 2.27% (active); in the test on A498 renal it was -19.5% (active); in the test on CCRF-CEM leukemia, 3.77% (active); in the test on MOLT-4 leukemia, 4.04% (active). The growth with SR leukemia was 0.437% (active).
Turning to `COc1cc(C(=O)Nc2ccc(-c3nc4ccccc4[nH]3)cc2)cc(OC)c1OC`, the growth in the test on HT29 colon was 14.8%; in the test with SNB-75 CNS, 42.9%; in the test with SNB-19 CNS, 53.8%; with U251 CNS, 25%; in the test with PC-3 prostate, 52.5%; with SK-MEL-5 melanoma it was 65.7%. The growth in the test on UACC-62 melanoma was 47.2%; with LOX IMVI melanoma, 36%; in the test with SK-MEL-28 melanoma it was 50%; with SK-MEL-2 melanoma, 105%; with SN12C renal, 45.4%; with UO-31 renal it was 49.5%. The growth in the test with TK-10 renal is 60.1%; in the test on ACHN renal, 61.9%; in the test on CAKI-1 renal, 55.9%; in the test with A498 renal, 37.6%; with CCRF-CEM leukemia, 36.5%; in the test with MOLT-4 leukemia, 41.3%. In the test with SR leukemia, the growth is 10.1%.
As for `O=c1cc(NC2CCN(CCCc3ccccc3)CC2)c2cc(Cl)ccc2o1`, the growth was -12.9% (active) with HT29 colon; -5.24% (active) with SNB-75 CNS; 25.6% in the test with SNB-19 CNS; -24.7% (active) in the test with U251 CNS; 0% (active) with PC-3 prostate; -54.6% (active) with SK-MEL-5 melanoma. Moreover, the growth in the test on UACC-62 melanoma is 9.81% (active); with LOX IMVI melanoma, -1.07% (active); in the test on SK-MEL-28 melanoma it was 8.62% (active); with SK-MEL-2 melanoma, -44% (active); in the test on SN12C renal, 6.09% (active); with UO-31 renal, -10.4% (active). Moreover, the growth was -13.9% (active) in the test with TK-10 renal; 10.3% in the test on ACHN renal; -10.6% (active) in the test on CAKI-1 renal; -19% (active) in the test with A498 renal; 3.59% (active) with CCRF-CEM leukemia; 1.27% (active) with MOLT-4 leukemia. The growth in the test on SR leukemia was -11.4% (active).

(Values after PubChem BioAssay (NCI).)
